Myeloid diff 2: compounds promoting myeloid differentiation; ER-HoxA9 myeloid progenitors, lysozyme-GFP differentiation, flow cytometry; calls only at 10 µM; actives 1% (n = 360,000);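 active means normalized GFP-positive differentiation at or above the plate's own cutoff, the solvent-only control mean plus 3 SD; inconclusive means no clear call, values can overlap the other calls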;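 further: cells exposed to compound for four days before flow analysis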
Rpn11 block: Rpn11 (human) deubiquitinase inhibition; O00487; human 26S proteasome, Ub4-pepOG fluorescence polarization; 20S core pre-blocked with epoxomicin; inhibition, % at 20 µM; actives 0.59% (n = 360,000);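 active means inhibition at 20 µM, scaled to each plate's controls, above about 33%, limit read from the data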
Target sequence (O00487 whole entry, looked up): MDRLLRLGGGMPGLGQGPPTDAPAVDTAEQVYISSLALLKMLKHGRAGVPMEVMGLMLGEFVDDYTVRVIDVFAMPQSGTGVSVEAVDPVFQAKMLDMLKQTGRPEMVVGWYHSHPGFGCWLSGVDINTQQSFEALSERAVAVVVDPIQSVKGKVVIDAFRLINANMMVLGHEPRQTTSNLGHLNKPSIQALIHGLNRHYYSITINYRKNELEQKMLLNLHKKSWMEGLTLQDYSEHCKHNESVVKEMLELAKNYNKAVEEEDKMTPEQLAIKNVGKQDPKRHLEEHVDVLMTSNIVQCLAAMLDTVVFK
TPT1 inhibitor: blocks Candida albicans tRNA 2'-phosphotransferase; recombinant caTPT1, FP RNA substrate dephosphorylation; inhibition, % at 5 µM; actives 0.81% (n = 300,000); AID 1962;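 active means inhibition above the mean of all tested compounds plus 3 SD, set per screening campaign, cut at about 24% in these data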;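 further: plate controls were DMSO alone for no effect and ferristatin control at 100 nM for full effect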
HNF4A DNA FP: change in binding of human HNF4 alpha to DNA; P41235; HNF4a-FITC DNA binding, fluorescence polarization, 1 h; activity change, % at 10 µM; actives 0.3% (n = 360,000); in the data active means activity change above about 30%, passing the limit was not always enough
Myeloid diff CP1: compounds promoting myeloid differentiation; shares compounds with Myeloid diff 2; actives 2% (n = 2,300); ER-HoxA9 myeloid progenitors, GFP/Mac1 double-positive flow; calls only; AID 651706;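 active means share of green or green-and-red cells above 9 and 9% in run 1 or 4 and 3% in run 2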
GFP autofluor: counter-screen for myeloid differentiation promoters: compound fluorescence | shares compounds with Myeloid diff 2 | ER-HoxA9 myeloid progenitors, no estrogen, GFP autofluorescence flow cytometry; vehicle wells 0%, positive control 100% | fluorescence response, % (no concentration beside the values) | actives 7.4% (n = 2,300);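 active means over 5% cells positive for green fluorescent reporter, or over 2% positive for both it and APC stain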;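 further: range taken on the double positive population between DMSO and positive control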
* marks the source's active call; other numbers are inactive results; i = inactive; u = inconclusive; x = not tested or not shown; + = active, no number. An excerpt weighted towards active compounds, which were near 2.1% of everything screened.

SMILES	Myeloid diff 2	Rpn11 block	TPT1 inhibitor	HNF4A DNA FP	Myeloid diff CP1	GFP autofluor
COc1ccc(CN(C(=O)c2ccco2)c2ccc(C)c(C)c2)cc1	+	-7.3	3.1	-3.3	i	0.0
Cc1csc(SCC(=O)Nc2sc3c(c2C#N)CCC3)n1	i	10.9	18.0	2.2	i	0.6
N#CCSc1ccccc1NC(=O)COC(=O)CCNC(=O)c1ccc([N+](=O)[O-])cc1	+	16.3	x	3.6	i	41.1*
Cc1nc2ccc(C(=O)N3CCCC(CO)(Cc4ccc(F)cc4F)C3)cc2nc1C (stereo not given)	i	-1.5	1.6	2.4	x	x
COc1cccc(Cn2cnc3c(N)c(C)c(C)cc32)c1	i	-1.0	0.2	-3.5	i	0.0
Cc1noc(C)c1C(=O)OCC(=O)Nc1ccccc1SCC#N	+	10.4	x	0.6	i	56.9*
CC(=O)Nc1ccc(OCC(O)Cn2c3ccccc3c3ccccc32)cc1 (stereo not given)	i	-4.1	-4.2	-0.2	i	8.5*
Cn1c(SCC(=O)O)nnc1C1CCCCC1	+	8.5	-2.2	3.1	i	0.0
Cc1ccc(S(=O)(=O)N2CCOCC2)cc1NC(=O)COC(=O)/C=C/c1ccc(F)cc1	i	-1.5	x	2.2	i	0.5
COc1ccccc1Cc1c(-c2ccco2)nc2c(C)cc(Br)cn12	x	16.6	x	-7.0	x	x
O=C(NNC1=C(C(=O)C(F)(F)F)CCC1)c1ccccc1Cl	i	-2.2	-0.6	-0.7	x	x
Cc1occc1C(=O)NCCCCc1ccccc1	i	-0.3	-0.8	1.5	x	x
Cc1ccc(NC(=S)NCc2ccco2)c(C)c1	i	2.8	4.4	-0.8	x	x
C[n+]1c2n(c3ccccc31)N=C(c1cc(C(C)(C)C)c(O)c(C(C)(C)C)c1)CS2	+	-6.2	-2.6	1.0	i	0.0
CSc1nc(C)cc(C)c1C#N	+	1.1	-3.4	-0.7	i	0.3
O=S(=O)(c1ccc2c(c1)OCCO2)N1CCN(c2nc3ccccc3s2)CC1	i	1.7	3.0	5.7	i	0.0
Cc1ccc(S(=O)(=O)Nc2cc3c(cc2C#N)OCO3)cc1C(N)=O	i	-0.6	-1.5	2.9	x	x
CC(=O)N1N=C(c2ccc(Cl)cc2)OC1c1ccc(C(C)C)cc1 (stereo not given)	i	-1.4	-2.9	-1.0	i	1.2
O=C(C[C@@H]1CC[C@@H]2[C@H](COC[C@H](O)CN2CCC(F)(F)F)O1)NCc1ccc2c(c1)OCO2	i	x	x	2.1	x	x
CCCNS(=O)(=O)c1cccc(C(=O)NC2CCCc3ccccc32)c1 (stereo not given)	i	9.7	2.6	-1.8	i	0.3
C=CC[N+]1(CC#Cc2ccccc2)CCCC1	+	-8.2	-0.8	1.5	i	0.4
CC1CC(C)CN(CCCNC(=O)CCC(=O)N2CCOc3ccccc32)C1 (stereo not given)	i	-0.8	2.9	7.0	i	0.0
CC(C)OCCCNc1nc2c(cnn2C)c(=O)[nH]1	i	1.8	x	-0.3	x	x
CC1=NN(C(C#N)c2ccc(F)cc2)C(C)(C)C1 (stereo not given)	+	-0.2	-1.6	0.4	i	0.3
CCn1c(COc2ccccc2)nnc1SCC(=O)C(C)(C)C	+	-4.0	-4.9	2.2	i	0.0
SMILES	Myeloid diff 2	Rpn11 block	TPT1 inhibitor	HNF4A DNA FP	Myeloid diff CP1	GFP autofluor
O=C(CCNC(=O)c1ccc(Br)cc1)NCCCSc1ccccc1	i	-1.6	-1.3	-1.9	x	x
CCc1ccc(/C=C2/SC(N3CCOCC3)=NC2=O)cc1	i	-3.3	-0.8	-1.2	x	x
CN1C(=CC=C2C=C(I)C(=O)C(I)=C2)C(C)(C)c2ccccc21	i	x	x	208.9	x	x
O=C(NCCN1CCc2ccccc2C1)C1CCN(S(=O)(=O)N2CCCCC2)CC1	i	-6.2	0.6	-1.6	i	0.0
CCN(Cc1nc2cc(Cl)ccc2c(=O)[nH]1)C(=O)c1cc2c(s1)CCCCC2	i	7.0	x	1.1	i	0.0
Cc1cccc(Cn2c(NCCO)nc3c2c(=O)n(C)c(=O)n3C)c1	+	-1.5	3.2	-3.6	i	0.5
Cc1occc1C(=O)N/N=C/C(Br)=C/c1ccccc1	+	-3.1	-3.7	0.8	i	0.0
COc1ccc(Cn2c(C3CC3)nc3ccc(NC(C)=O)cc3c2=O)cc1	+	-11.1	0.8	1.1	i	0.0
O=C(/C=C/c1cccc(F)c1)Nc1cc(S(=O)(=O)N2CCOCC2)ccc1Cl	i	-2.0	x	-2.1	i	0.0
CN1CCN(c2cc3c(c4c2[nH]c2ccccc24)C(=O)CC(C)(C)C3)CC1	i	2.8	-1.4	0.4	i	0.0
O=C1/C(=C/c2ccc([N+](=O)[O-])cc2)Oc2cc(O)ccc21	i	37.9	x	5.7	x	x
COc1ccccc1-c1ccc(SCc2ccc(F)cc2)nn1	+	0.8	-4.3	7.0	i	0.6
CC1Cc2ccccc2N1C(=O)c1ccc(F)c(S(=O)(=O)N2CCOCC2)c1 (stereo not given)	i	0.3	x	4.2	x	x
C=CCn1cnnc1SCC(=O)N(C1CCCCC1)C1CCS(=O)(=O)C1 (stereo not given)	i	5.3	x	-2.5	i	0.0
Oc1ccc(/C=N/NC(=S)Nc2cccnc2)cc1	i	-6.6	-0.7	0.6	i	0.3
CCCn1c2c(c(O)c(C(=O)NCc3ccccc3)c1=O)CCCC2	i	-2.7	-0.9	-0.3	x	x
Cc1cccc(Nc2ncccc2C(=O)NCc2cccs2)c1C	i	1.9	-5.0	-0.8	i	0.0
CCCN(C)C[C@@H]1OCc2cnnn2CCCC(=O)N([C@H](C)CO)C[C@H]1C	i	-0.1	x	-0.5	x	x
c1ccc(Cn2nnc3c(N4CCCCCC4)ncnc32)cc1	i	-16.7	-3.9	0.3	x	x
CC(C)CC(NC(N)=O)C(=O)Nc1ccc(Oc2ccccc2)cc1 (stereo not given)	i	0.7	-3.3	-3.0	i	0.0
COc1cc(/C=C(\C#N)C(=O)Nc2ccccc2F)ccc1OCCN1CCOCC1	i	-0.3	1.8	-1.2	x	x
Cc1ccc(S(=O)(=O)NCCC(=O)N2CCN(Cc3ccccc3)CC2)cc1	+	-3.2	2.3	2.4	i	0.0
O=C(CCc1nnc(CCc2ccccc2)o1)N1CCCC1c1nccs1 (stereo not given)	i	-5.3	-1.5	-2.4	x	x
CC(=O)N1N=C(c2ccc(C)cc2)OC1c1ccc(Br)cc1 (stereo not given)	i	-6.8	1.6	-1.7	x	x
COc1ccc(/C=C/C(=O)Nc2ccc(C)c(S(=O)(=O)N3CCOCC3)c2)cc1	i	7.0	x	4.0	i	0.0
